In PubChem BioAssay (NCI):
Compounds without any hit were thinned out: in the full panel of roughly 83,000, 20% have a hit.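 Method: cells in 96-well plates; compound added at one concentration; 48 h incubation; percent growth measured; values under 10 scored active.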 Values without a mark were called inactive. Calls of active or inactive are those of the source.

How the values were obtained:
Assay in all cases: NCI-60 one-dose screen, 48 h (100 = growth as untreated, 0 = no growth, -100 = all killed)
Settings in all cases: 10 µM
[1] = tested on: NCI-H23 lung
[2] = tested on: NCI-H226 lung
[3] = tested on: NCI-H322M lung
[4] = tested on: HOP-62 NSCLC
[5] = tested on: NCI-H460 lung
[6] = tested on: HOP-92 NSCLC
[7] = tested on: NCI-H522 lung
[8] = tested on: A549/ATCC NSCLC
[9] = tested on: 786-0 renal
[10] = tested on: COLO 205 colon
[11] = tested on: DU-145 prostate
[12] = tested on: K-562 leukemia
[13] = tested on: MALME-3M melanoma
[14] = tested on: MDA-MB-231 breast
[15] = tested on: RXF 393 renal
[16] = tested on: SF-268 CNS
[17] = tested on: SF-295 CNS
[18] = tested on: SF-539 CNS
[19] = tested on: UACC-257 melanoma
[20] = tested on: M14 melanoma

SMILES | growth [1] | growth [2] | growth [3] | growth [4] | growth [5] | growth [6] | growth [7] | growth [8] | growth [9] | growth [10] | growth [11] | growth [12] | growth [13] | growth [14] | growth [15] | growth [16] | growth [17] | growth [18] | growth [19] | growth [20]
O=C1/C(=C/c2ccc([N+](=O)[O-])s2)Oc2ccc(Cl)cc21 | -35.5% (active) | -56.8% (active) | -43% (active) | -6.59% (active) | -48.8% (active) | -71% (active) | -70.3% (active) | -26.5% (active) | -17.3% (active) | -69.6% (active) | -73.5% (active) | -11.2% (active) | -56.8% (active) | -57% (active) | -63.9% (active) | -57.9% (active) | -16.2% (active) | -91.3% (active) | -54.5% (active) | -44.4% (active)
COc1ccc(S(=O)(=O)Nc2ccc(OCc3nnc(-c4ccc(Cl)cc4)o3)c(F)c2)cc1 | 43.4% | 59.8% | 80.2% | 74.4% | 59.4% | 60.6% | 43.4% | 47.4% | 67.8% | 89.2% | 76.7% | 43.2% | 67.8% | 54.6% | 63.1% | 59.9% | 43.8% | 70.5% | 23.3% | 78%
O=NN(CCCl)C(=O)NCc1ccc(-c2ccc(CNC(=O)N(CCCl)N=O)cc2)cc1 | 103% | 96.7% | 86.2% | 91.5% | 97.8% | 96.5% | 81.7% | 87.1% | 94.8% | 104% | 112% | 84.2% | 74.3% | 124% | 108% | 69.7% | 83.2% | 65.7% | 96.6% | 95.4%
COc1cccc(C(=O)NNc2nc(N3CCOCC3)nc(N3CCN(C(c4ccccc4)c4ccccc4)CC3)n2)c1 | 84.2% | 83.6% | 82.8% | 82.2% | 87.8% | 70.3% | 86.6% | 62.4% | 86.6% | 75.4% | 87.2% | 63.5% | 91.7% | 86.3% | 69.4% | 71.5% | 87.3% | 93.6% | 90.9% | 114%
Cc1cc2cc3c(=O)[nH]c(=O)cc-3n(CC(O)C(O)C(O)CO)c2cc1C (stereo not given) | 106% | 110% | 119% | 81.1% | 101% | 111% | 96.2% | 97.8% | 103% | 93.1% | 95.5% | 108% | 104% | 109% | 115% | 108% | 97.6% | 107% | 110% | 107%
CCCc1c(C)nc2scc(-c3ccc(Cl)cc3)n2c1=O | 100% | -100% (active) | 102% | 88.9% | 108% | 92.5% | 94.3% | 104% | 101% | 103% | 105% | 99.3% | 116% | 109% | 92.7% | 98.3% | 105% | 101% | 110% | 107%
CCN1CCN(c2nc(NNC(=O)c3cccc(OC)c3)nc(N3CCN(C(c4ccccc4)c4ccccc4)CC3)n2)CC1 | 78.5% | 94.5% | 89.7% | 87.1% | -9.84% (active) | 42.8% | 97% | 65.3% | 72.8% | -31.6% (active) | 81.4% | 16.5% | -79.5% (active) | 71.9% | 56.1% | 80.9% | 84% | 71.6% | 45.9% | -43.2% (active)
CCCn1c(=O)c2c(nc(-c3cccc(OCCCCl)c3)n2C)n(CCC)c1=O | 59.1% | 16.5% | 41% | -18.3% (active) | 24.4% | -1.14% (active) | 83.2% | 28.3% | 23.9% | 65.8% | 61.3% | 92.6% | 62.2% | 36.2% | 37% | 59.9% | 15.3% | 63% | 82.1% | 68.6%
CCOC(=O)[C@@H]1[C@H](c2ccccc2)[C@H]([N+](=O)[O-])[C@H](c2cn(-c3ccccc3)nc2C)N1Cc1ccccc1 | 88.6% | 66.6% | 104% | 64.2% | 41.9% | 69.8% | 80.6% | 66.2% | 74.5% | 64.7% | 94.4% | 61.4% | 81% | 68.2% | 69.9% | 68.4% | 81.8% | 81.7% | 64.2% | 76.5%
Oc1ccccc1-c1nnc(Cn2c(Cc3cccc4ccccc34)nc3ccccc32)o1 | 90.8% | 93.1% | 84.4% | 87.6% | 108% | 78.3% | 92.2% | 100% | 103% | 110% | 106% | 98.6% | 87.1% | 101% | 108% | 96.6% | 93.9% | 97.9% | 100% | 96.9%
O=C(CSc1nnc(-c2ccc(Cl)cc2)o1)c1ccccc1 | 88.7% | 96.3% | 119% | 91.1% | 105% | 107% | 78.6% | 73.2% | 92.8% | 108% | 101% | 102% | 112% | 95.2% | 99.9% | 101% | 100% | 91.4% | 98.9% | 108%
Cc1c(C(=O)N[C@H](CO)Cc2ccccc2)[nH]c2ccc(Cl)cc2c1=O | 101% | 120% | 108% | 100% | 106% | 94.7% | 83.8% | 87.1% | 96.4% | 104% | 110% | 95.5% | 104% | 115% | 122% | 104% | 98.2% | 98.9% | 108% | 98.2%
CCCCN(CCCC)c1ccc(C(=NC(C)CCCN(CC)CC)c2ccc(N(C)C)cc2)cc1 (stereo not given) | -60.3% (active) | -34.9% (active) | -14.2% (active) | -80.4% (active) | -76.9% (active) | -45.5% (active) | -66.8% (active) | -16.4% (active) | -86.4% (active) | -88.4% (active) | 21.1% | -51.3% (active) | -77.9% (active) | -79.4% (active) | -84% (active) | -43.4% (active) | -72% (active) | -73.2% (active) | -70.6% (active) | -83% (active)
COc1ccc2c(=O)cc(C(Cl)(Cl)Cl)oc2c1 | -18.4% (active) | -29.2% (active) | -17.6% (active) | -14.8% (active) | -7.69% (active) | -26.1% (active) | -51.7% (active) | -0.889% (active) | 8.97% (active) | -88.4% (active) | 0.575% (active) | -12.7% (active) | -87.5% (active) | -31.1% (active) | -72.1% (active) | -36.4% (active) | -31.1% (active) | -27.4% (active) | -48.9% (active) | -67.1% (active)
CC(=O)Oc1c(C)c(C)c2c(c1C)CCC(C)(CC(=O)OCCCCCCCCCCC[P+](c1ccccc1)(c1ccccc1)c1ccccc1)O2 (stereo not given) | -52.2% (active) | 13.2% | 13.7% | -84.7% (active) | -46.5% (active) | -85.4% (active) | -78.5% (active) | -72% (active) | -92% (active) | -73.9% (active) | -71.5% (active) | -33.9% (active) | -66.3% (active) | -88.9% (active) | -89.5% (active) | -72.3% (active) | -79.8% (active) | -93.6% (active) | -80.5% (active) | -87.5% (active)
Nc1nc2c(nnn2C2CC(O)C(CO)O2)c(=O)[nH]1 (stereo not given) | 45% | 50% | 52% | 69% | 54.3% | 43.7% | 24.4% | 76.2% | 50.7% | 11.9% | 21.8% | 40.5% | 79.5% | 58.5% | 50.6% | 50.2% | 56.4% | 33.4% | 77.7% | 40%
